The values that follow come from PubChem BioAssay (NCATS).

Test [1] relates to Zika virus NS2B-NS3 protease (unlinked complex). As to the kind of experiment: Primary screen GU Rhodamine qHTS for Zika virus inhibitors: Unlinked NS2B-NS3 protease assay (AID 1347159). Note: nearly all actives have a fitted effect of over 60% in size. Note: potency is the fitted concentration of half-maximal effect. The method, boiled down: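 In dose–response format, inhibition of unlinked protease (25 nM) was measured with 1.5 microM bis-peptide Rhodamine110 substrate. Aprotinin served as the intraplate control.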

Test [2] concerns Zika virus NS2B-NS3 protease (linked construct). As to the kind of experiment: Primary screen NINDS Rhodamine qHTS for Zika virus inhibitors (AID 1347160). Note: nearly all actives have a fitted effect of over 55% in size. Note: potency is the fitted concentration of half-maximal effect. The gist of the method: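 Each compound, titrated, sat 15 min with 25 nM linked protease before 1.5 microM Rhodamine110 substrate went in. Fluorescence gain over the next 15 min, in pH 8.0 Tris with Tween 20, gave Hill-fitted curves.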
In general terms: qHTS replaces the single test concentration by a dilution series.

The nature of test [3]: Confirmatory screen NINDS Rhodamine qHTS for Zika virus inhibitors (AID 1347161). Note: potency is the fitted concentration of half-maximal effect; nearly all actives have a fitted effect of over 60% in size. The method, boiled down: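 Kinetic fluorescence (Ex 480 nm, Em 540 nm) over 15 min with 1.5 microM Rhodamine110 peptide and 25 nM linked protease.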
In test [4] the test system is Zika virus NS2B-NS3 protease. Put plainly: Primary screen GU AMC qHTS for Zika virus inhibitors (AID 1347154). Note: nearly all actives have a fitted effect of over 70% in size. The gist of the method:
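Fluorogenic AMC-substrate cleavage by noncovalent NS2B-NS3 protease complex (25 nM, pH 8.0 Tris buffer with Tween 20) followed for 15 minutes at room temperature (~20% conversion). Percent inhibition from ex340/em450 signal change, fitted by 4-parameter Hill equation.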

Structures are written as SMILES. Inconclusive results are not listed. Activity calls are given as the source filed them. Calls come from the whole dose curve; as a rule, active = well fitted curve in the direction sought with a large enough effect; inconclusive = small, poorly fitted or top-dose-only effect, or another doubt; inactive = no such curve, though single readings can be large; an effect the other way counts as inactive or inconclusive.

With `COc1ccc(-c2nc3ccc(C4=NNC(=O)CC4C)cc3[nH]2)cc1` (configuration not stated), the Potency result in test [1] and in test [2] was “inactive” each time.

For the compound `C=C1c2cccc(O)c2C(O)=C2C(=O)[C@@]3(O)C(O)=C(C(N)=O)C(=O)[C@@H](N(C)C)[C@@H]3[C@@H](O)[C@H]12`, the Potency in test [3] was 15.6 µM (active).

`Cc1ccc2c(c1)c1c(n2CCc2ccc(C)nc2)CCN(C)C1`: the Potency result in test [1] and in test [2] was “inactive” throughout.

Turning to `CCN1C[C@H](C)n2c(c(O)c3c(=O)n(Cc4ccc(F)c(Cl)c4)nc(C(=O)NC)c32)C1=O`, the Potency result in test [4] and in test [2] was “inactive” each time.

As for `CC[C@H](CC#N)OC(=O)N[C@@H](C)c1cccc(NC(=O)Nc2ccc(-c3cnco3)c(OC)c2)c1`, the Potency result in test [4] and in test [2] was “inactive” throughout.

In the case of `C[C@H](c1ccc(F)cc1CCCC(=O)O)N(c1cc(F)ccc1F)S(=O)(=O)c1ccc(Cl)cc1`, the Potency in test [1] and in test [2] was 14.1 µM (active) throughout.

On to `Cc1cc(-c2ncc(CC(=O)Nc3ccc(-c4cnccn4)cn3)cc2C)ccn1`, for which the Potency result in test [1] and in test [2] was “inactive” in each case.

As to `Cc1csc(-c2nnc(Nc3ccc(Oc4ncccc4-c4ccnc(N)n4)cc3)c3ccccc23)c1`, the Potency entry in test [1] and in test [2] was “inactive” throughout.

`COc1ccc(-c2cc3nccn3c(Nc3ncccc3C(N)=O)n2)cc1OC`: the Potency result in test [1] and in test [2] was “inactive” throughout.

For `NC(=O)c1noc([C@H](CCCC2CCCCC2)CC(=O)NO)n1`, the Potency entry in test [1] and in test [2] was “inactive” throughout.

Take `CC(=O)Nc1cccc(-n2c(=O)n(C3CC3)c(=O)c3c(Nc4ccc(I)cc4F)n(C)c(=O)c(C)c32)c1`: the Potency result in test [1] and in test [2] was “inactive” in each case.

On to `CC(C)(C)c1nc(-c2cccc(NS(=O)(=O)c3c(F)cccc3F)c2F)c(-c2ccnc(N)n2)s1`, for which the Potency in test [1] was 14.1 µM (active).
